Results: PubChem BioAssay (NCI)
The panel holds about 83,000 compounds, 20% with a hit somewhere; the sample as a whole holds those more often.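 Plates (96-well) were seeded with cells, treated with compound at one concentration, and incubated for 48 hours before percent growth was determined.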 The source made the active and inactive calls. Rule for the calls: active = growth percent below 10; inactive = the rest.

Tests used:
Experiment in all cases: NCI-60 one-dose screen, 48 h (100 = growth as untreated, 0 = no growth, -100 = all killed)
Settings in all cases: 10 µM unless noted
SR leukemia = test system: SR leukemia
RPMI-8226 leukemia = test system: RPMI-8226 leukemia
OVCAR-8 ovarian = test system: OVCAR-8 ovarian
OVCAR-5 ovarian = test system: OVCAR-5 ovarian
OVCAR-4 ovarian = test system: OVCAR-4 ovarian
SK-OV-3 ovarian = test system: SK-OV-3 ovarian
IGROV1 ovarian = test system: IGROV1 ovarian
OVCAR-3 ovarian = test system: OVCAR-3 ovarian
HS 578T breast = test system: HS 578T breast
NCI/ADR-RES ovarian = test system: NCI/ADR-RES ovarian
T-47D breast = test system: T-47D breast
BT-549 breast = test system: BT-549 breast
MDA-MB-435 melanoma = test system: MDA-MB-435 melanoma
SW-620 colon = test system: SW-620 colon
MCF7 breast = test system: MCF7 breast
HCT-116 colon = test system: HCT-116 colon
HCC-2998 colon = test system: HCC-2998 colon
KM12 colon = test system: KM12 colon

Measured: growth

N#Cc1c(-c2cccc(Cl)c2)cc(-c2cccnc2)[nH]c1=O
active: MDA-MB-435 melanoma 2.97%
inactive: SR leukemia 21.9% | RPMI-8226 leukemia 88.8% | OVCAR-8 ovarian 98.1% | OVCAR-5 ovarian 98.4% | OVCAR-4 ovarian 102% | SK-OV-3 ovarian 90.7% | IGROV1 ovarian 72.4% | OVCAR-3 ovarian 47.2% | HS 578T breast 62.7% | NCI/ADR-RES ovarian 80.3% | T-47D breast 87.3% | BT-549 breast 72.5% | SW-620 colon 71.1% | MCF7 breast 48.2% | HCT-116 colon 72.4% | HCC-2998 colon 98.6% | KM12 colon 65.6%

O=c1oc2ccccc2cc1-c1nn(-c2ccccc2)cc1-c1nn[nH]n1
inactive: SR leukemia 92.4% | RPMI-8226 leukemia 100% | OVCAR-8 ovarian 104% | OVCAR-5 ovarian 93.2% | OVCAR-4 ovarian 97.9% | SK-OV-3 ovarian 99.8% | IGROV1 ovarian 99.1% | OVCAR-3 ovarian 114% | HS 578T breast 105% | NCI/ADR-RES ovarian 102% | T-47D breast 100% | BT-549 breast 103% | MDA-MB-435 melanoma 99.5% | SW-620 colon 102% | MCF7 breast 94.8% | HCT-116 colon 96.5% | HCC-2998 colon 110% | KM12 colon 106%

CCn1cc(Cc2cc(C(=O)Nc3cc4cc(OC)c(OC)cc4c(C)n3)ccc2Cl)cn1
inactive: SR leukemia 10% | RPMI-8226 leukemia 29.6% | OVCAR-8 ovarian 34.6% | OVCAR-5 ovarian 103% | OVCAR-4 ovarian 58.2% | SK-OV-3 ovarian 57.9% | IGROV1 ovarian 69.5% | OVCAR-3 ovarian 38% | HS 578T breast 49.5% | NCI/ADR-RES ovarian 22.5% | T-47D breast 19.8% | BT-549 breast 17.3% | SW-620 colon 38.3% | MCF7 breast 18.5% | HCT-116 colon 10.3% | HCC-2998 colon 65.1% | KM12 colon 37.7%
active: MDA-MB-435 melanoma 2.12%

CC(=O)c1ccc(-n2cc(CN3CCN(c4cc5c(cc4F)c(=O)c(C(=O)O)cn5C4CC4)CC3)nn2)cc1
active: HCT-116 colon -9.74%
inactive: SR leukemia 99.6% | RPMI-8226 leukemia 47.9% | OVCAR-8 ovarian 95.1% | OVCAR-5 ovarian 103% | OVCAR-4 ovarian 102% | SK-OV-3 ovarian 84.9% | IGROV1 ovarian 75.3% | OVCAR-3 ovarian 90.4% | HS 578T breast 80.6% | NCI/ADR-RES ovarian 87.9% | T-47D breast 96.4% | BT-549 breast 102% | MDA-MB-435 melanoma 96.3% | SW-620 colon 90% | MCF7 breast 72.9% | HCC-2998 colon 86% | KM12 colon 84.9%

CN1CC(c2ccc(Br)cc2)C(C(=O)c2ccc(Br)cc2)C12C(=O)Nc1ccccc12 (stereo unspecified)
inactive: SR leukemia 68.1% | RPMI-8226 leukemia 62.3% | OVCAR-8 ovarian 83.8% | OVCAR-5 ovarian 82.1% | OVCAR-4 ovarian 63.6% | SK-OV-3 ovarian 80.8% | IGROV1 ovarian 62.6% | OVCAR-3 ovarian 79.3% | HS 578T breast 89.3% | NCI/ADR-RES ovarian 58.9% | T-47D breast 49.5% | BT-549 breast 100% | MDA-MB-435 melanoma 78.9% | SW-620 colon 72% | MCF7 breast 62.4% | HCT-116 colon 39.7% | HCC-2998 colon 84.5% | KM12 colon 75%

CN(C)Cc1cc(C(C)(C)C)cc(Br)c1O
inactive: SR leukemia 107% | RPMI-8226 leukemia 96.9% | OVCAR-8 ovarian 106% | OVCAR-5 ovarian 107% | OVCAR-4 ovarian 102% | SK-OV-3 ovarian 97.4% | IGROV1 ovarian 108% | OVCAR-3 ovarian 114% | HS 578T breast 30.7% | NCI/ADR-RES ovarian 106% | T-47D breast 99.6% | BT-549 breast 114% | MDA-MB-435 melanoma 101% | SW-620 colon 87.7% | MCF7 breast 87.9% | HCT-116 colon 103% | HCC-2998 colon 109% | KM12 colon 109%

COc1ccc(CNc2ccc3nc(NC(=O)CN4CCCCCC4)sc3c2)cc1
inactive: SR leukemia 93.5% | RPMI-8226 leukemia 55.6% | OVCAR-8 ovarian 87.8% | OVCAR-5 ovarian 95.5% | OVCAR-4 ovarian 62.3% | SK-OV-3 ovarian 103% | IGROV1 ovarian 107% | OVCAR-3 ovarian 101% | HS 578T breast 115% | NCI/ADR-RES ovarian 82.9% | T-47D breast 42.8% | BT-549 breast 86.1% | MDA-MB-435 melanoma 94.1% | SW-620 colon 86.7% | MCF7 breast 69.1% | HCT-116 colon 68.6% | HCC-2998 colon 109% | KM12 colon 89.2%

CC(=O)c1sc(-c2ccc(F)cc2)cc1O
inactive: SR leukemia 82.6% | RPMI-8226 leukemia 105% | OVCAR-8 ovarian 104% | OVCAR-5 ovarian 111% | OVCAR-4 ovarian 79.5% | SK-OV-3 ovarian 102% | IGROV1 ovarian 115% | OVCAR-3 ovarian 109% | HS 578T breast 117% | NCI/ADR-RES ovarian 106% | T-47D breast 98.4% | BT-549 breast 93.8% | MDA-MB-435 melanoma 96.1% | SW-620 colon 106% | MCF7 breast 94.5% | HCT-116 colon 95.3% | HCC-2998 colon 103% | KM12 colon 95.6%

CCCCCCCCCCCCCCCCCCOc1ccccc1CC(=O)NCC[N+](C)(C)C
inactive: SR leukemia 21.3% | RPMI-8226 leukemia 17.9% | OVCAR-8 ovarian 41.7% | OVCAR-5 ovarian 14.6% | OVCAR-4 ovarian 46.7% | SK-OV-3 ovarian 84.9% | OVCAR-3 ovarian 35% | HS 578T breast 61.8% | NCI/ADR-RES ovarian 99.3% | T-47D breast 73.2% | BT-549 breast 57.6% | MDA-MB-435 melanoma 73.1% | SW-620 colon 45.1% | MCF7 breast 57.6% | HCT-116 colon 45.2% | HCC-2998 colon 29.9%
active: IGROV1 ovarian -49.7% | KM12 colon -27%

CCCCCc1ccc(S(=O)(=O)Nc2cc(-c3csc(NC(C)=O)n3)ccc2N2CCN(C)CC2)cc1
inactive: SR leukemia 14.1% | OVCAR-8 ovarian 70.1% | OVCAR-5 ovarian 85.3% | OVCAR-4 ovarian 66% | SK-OV-3 ovarian 92.6% | IGROV1 ovarian 62.1% | OVCAR-3 ovarian 75.6% | HS 578T breast 67.3% | NCI/ADR-RES ovarian 61.2% | T-47D breast 58.8% | BT-549 breast 63.9% | KM12 colon 74.1%
active: RPMI-8226 leukemia -28.7% | MDA-MB-435 melanoma -45.4% | SW-620 colon -25.9% | MCF7 breast 9.36% | HCT-116 colon 3.98% | HCC-2998 colon -26.9%

CS(=O)(=O)Nc1cc(-c2ccc3ncnc(Nc4ccc(OCc5ccccn5)c(Cl)c4)c3c2)cnc1Cl
inactive: OVCAR-8 ovarian 14.4% | OVCAR-5 ovarian 12.5% | OVCAR-4 ovarian 20.9% | NCI/ADR-RES ovarian 77.7%
active: SR leukemia -5.01% | RPMI-8226 leukemia -50.3% | SK-OV-3 ovarian -27.1% | IGROV1 ovarian -30.6% | OVCAR-3 ovarian -19% | HS 578T breast -19.7% | T-47D breast -25.3% | BT-549 breast -3.21% | MDA-MB-435 melanoma 7.34% | SW-620 colon 5.12% | MCF7 breast 4.74% | HCT-116 colon 9.28% | HCC-2998 colon 3.04% | KM12 colon -5.09%

COc1cc(C=Nc2oc(-c3ccccc3)c(-c3ccccc3)c2C#N)cc(CN2CCCC2)c1O
inactive: SR leukemia 80.9% | RPMI-8226 leukemia 100% | OVCAR-8 ovarian 107% | OVCAR-5 ovarian 102% | OVCAR-4 ovarian 95.5% | SK-OV-3 ovarian 111% | IGROV1 ovarian 92% | OVCAR-3 ovarian 105% | HS 578T breast 90.2% | NCI/ADR-RES ovarian 104% | T-47D breast 85.7% | BT-549 breast 109% | MDA-MB-435 melanoma 104% | SW-620 colon 95.9% | MCF7 breast 96.4% | HCT-116 colon 95.4% | HCC-2998 colon 111% | KM12 colon 102%

CC(O)CNC(Cc1ccccc1)c1ccc2c(c1)OCO2 (stereo unspecified)
inactive: SR leukemia 101% | RPMI-8226 leukemia 90.3% | OVCAR-8 ovarian 97.1% | OVCAR-5 ovarian 59.6% | OVCAR-4 ovarian 102% | SK-OV-3 ovarian 66.2% | IGROV1 ovarian 101% | OVCAR-3 ovarian 98.7% | HS 578T breast 103% | NCI/ADR-RES ovarian 94.7% | T-47D breast 47.2% | BT-549 breast 57.9% | MDA-MB-435 melanoma 99.6% | SW-620 colon 92.8% | MCF7 breast 91.5% | HCT-116 colon 62.1% | HCC-2998 colon 104% | KM12 colon 99.3%

O=C1/C(=C/c2cccc(Br)c2)COc2ccc(O)cc21
active: SR leukemia 4.39% | RPMI-8226 leukemia -27.3% | SW-620 colon -21.2% | MCF7 breast 6.98% | HCT-116 colon 6.67%
inactive: OVCAR-8 ovarian 54.1% | OVCAR-5 ovarian 89.8% | OVCAR-4 ovarian 83.4% | SK-OV-3 ovarian 115% | IGROV1 ovarian 78% | OVCAR-3 ovarian 49.1% | HS 578T breast 60.3% | NCI/ADR-RES ovarian 47.6% | T-47D breast 19.6% | BT-549 breast 47.7% | MDA-MB-435 melanoma 25.1% | HCC-2998 colon 86.2% | KM12 colon 28%

COc1cc2c3c(c4c5ccccc5[nH]c4c2c(OC)c1OC)C(=O)N(CCN1CCCCC1)C3=O
inactive: SR leukemia 21.6% | OVCAR-5 ovarian 52.4% | OVCAR-4 ovarian 15.7% | SK-OV-3 ovarian 54.7% | HS 578T breast 52.2% | NCI/ADR-RES ovarian 24.6% | T-47D breast 59.5% | BT-549 breast 96.6% | MDA-MB-435 melanoma 33.7% | HCC-2998 colon 22.3%
active: RPMI-8226 leukemia -12% | OVCAR-8 ovarian -35.5% | IGROV1 ovarian -68.8% | OVCAR-3 ovarian -20.7% | SW-620 colon -66.4% | MCF7 breast -56.3% | HCT-116 colon -85.6% | KM12 colon -20%

O=C(Nc1cccnc1Nc1ccc(Cl)cc1)c1cn(Cc2cccc(Oc3ccccc3)c2)nn1
active: MDA-MB-435 melanoma -30.2%
inactive: SR leukemia 21.5% | RPMI-8226 leukemia 40.9% | OVCAR-8 ovarian 53.8% | OVCAR-5 ovarian 101% | OVCAR-4 ovarian 83.9% | SK-OV-3 ovarian 53% | IGROV1 ovarian 77.6% | OVCAR-3 ovarian 30.7% | HS 578T breast 39.9% | NCI/ADR-RES ovarian 14.4% | T-47D breast 48.1% | BT-549 breast 52.2% | SW-620 colon 36.5% | MCF7 breast 19.6% | HCT-116 colon 23.4% | HCC-2998 colon 63.9% | KM12 colon 31.8%

C[C@@H]1CN(c2cnc(C(=O)Nc3cc(F)cc4cccnc34)cn2)C[C@H](C)N1
active: MCF7 breast 9.07%
inactive: SR leukemia 28.6% | RPMI-8226 leukemia 26% | OVCAR-8 ovarian 61.1% | OVCAR-5 ovarian 83.9% | OVCAR-4 ovarian 12.7% | SK-OV-3 ovarian 86.2% | IGROV1 ovarian 78.9% | OVCAR-3 ovarian 39.5% | HS 578T breast 76.8% | NCI/ADR-RES ovarian 66% | T-47D breast 30% | BT-549 breast 102% | MDA-MB-435 melanoma 97% | SW-620 colon 46.2% | HCT-116 colon 13.1% | HCC-2998 colon 91.7% | KM12 colon 83.4%
